Screening results as filed in PubChem BioAssay.
Sampled rows, rich in hits. Any-hit rate of the full collection: about 3.9%.
HT1080NT lethal = qHTS for induction of synthetic lethality in tumor cells producing 2HG: qHTS for the HT-1080-NT fibrosarcoma cell line; HT-1080-NT fibrosarcoma viability, CellTiter-Glo ATP luminescence, 48 h; Potency, µM (doses to about 46.1 µM), inactives show at the top dose activity, negative = less viability, usual class: cytotoxic; 360,000 tested, 1.6% active; AID 686970, 2013;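 note: NT is the 2HG producing partner of a matched IDH1 knockdown line; 0% = DMSO-treated cells and -100% = media-only wells without cells; nearly all actives have a fitted effect of over 55% in size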
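Toxicity toward the 2HG-producing NT line was scored as %Activity, normalised to DMSO and no-cell wells, from CellTiter-Glo luminescence after 48 hours' treatment.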
HT1080 IDH1KD tx = qHTS for induction of synthetic lethality in tumor cells producing 2HG: qHTS for the HT-1080-IDH1KD cell line; 360,000 tested, 2% active; HT-1080 IDH1 knockdown viability, ATP luminescence, 48 h; AID 686971, 2013; Potency, µM (series often up to 46.1 µM), for inactives: top-dose activity, negative = toxicity, usual class: cytotoxic;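 note: 0% = DMSO wells and -100% = cell-free medium wells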
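CellTiter-Glo luminescence after 48 h compound exposure at 37 degrees C of IDH1-knockdown HT-1080 cells in 5% FBS RPMI. %Activity scaled between DMSO wells and cell-free media wells, with curves fitted and assigned curve classes.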
ATXN2 expr inh = Primary qHTS for Inhibitors of ATXN expression; AID 1745845, 2022; 360,000 tested, 0.72% active; Potency, µM (series often up to 57 µM), inactives show at the highest dose activity change, negative = inhibition, most hits filed as inhibitors; HEK-293 ATXN2-luciferase reporter, luminescence, 24 h; note: % is set by controls: 0 for no effect and ±100 for the full control effect; nearly all actives have a fitted effect of over 55% in size
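ATXN2-luciferase reporter cells (luciferase flanked by upstream and downstream ATXN2 gene portions) were treated 24 h at 37 °C with compounds at up to 57 uM. SteadyGlo luminescence gave expression; GF-AFC fluorescence gave viability.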
HepG2 viability = qHTS for Inhibitors of TGF-b: Cytotox Counterscreen; HepG2 CAGA-GFP viability, ATP luminescence, 18 h; Potency, µM (series often up to 46.1 µM), without a hit: top-dose activity change, negative = cytotoxicity, usual class: cytotoxic; 410,000 tested, 0.76% active
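CellTiter-Glo luminescence gave cytotoxicity after 18 hours at 37 degrees C. The cells were HepG2 CAGA-GFP in 1% FBS DMEM, stimulated with 500 pg/mL TGF-beta after compound addition. %Activity was normalised to no-cell wells (complete cell-killing) and DMSO (no toxicity), and curves were fitted and classified.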
TGFb inhibitor = qHTS for Inhibitors of TGF-b; AID 588855, 2011; HepG2 CAGA-GFP TGF-b/SMAD3 reporter, GFP fluorescence, 18 h; TGF-beta stimulated, 500 pg/mL final; Potency, µM (top dose mostly 46.1 µM), for the others: at the highest dose activity, negative = inhibition, most hits filed as inhibitors; 410,000 tested, 1.2% active; note: % is set by controls: 0 for no effect and ±100 for the full control effect; nearly all actives have a fitted effect of over 65% in size
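TGF-beta reporter screen: HEPG2 CAGA-GFP, 1% FBS, 500 pg/mL TGF-beta final, 18 h; per-cell GFP summed per well; curves fitted and categorized by class.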
S2 tox = Viability Counterscreen for Primary qHTS for Inhibitors of ATXN expression; 400,000 tested, 0.49% active; Potency, µM (top dose mostly 56.7 µM), actives largely listed as cytotoxic; S2 cells (HEK-293 line with an ATXN2-luciferase reporter) viability, CellTiter-Fluor protease fluorescence, 24 h; note: nearly all actives have a fitted effect of over 40% in size
An asterisk follows results filed as active; i = inactive; ? = inconclusive; . = no result given; ! = not confirmed by another sample; [ ] = another dose, or the depositor's remark. Calls come from the whole dose curve; as a rule, active = well fitted curve in the direction sought with a large enough effect; inconclusive = small, poorly fitted or top-dose-only effect, or another doubt; inactive = no such curve, though single readings can be large; an effect the other way counts as inactive or inconclusive. Potency is the fitted concentration of half-maximal effect.

SMILES	HT1080NT lethal	HT1080 IDH1KD tx	ATXN2 expr inh	HepG2 viability	TGFb inhibitor	S2 tox
c1ccc2sc(SCSc3nc4ccccc4s3)nc2c1	-1%	-23%	.	-42%	-11%	i
Cc1ccc(S(=O)(=O)N2CCN(c3nc(-c4ccc(CN5CCNCC5)s4)nc4ccccc34)CC2)cc1	.	.	.	-98%	?	.
CCCN(C(=O)c1cc2c(=O)oc3ccccc3c2s1)c1ccccc1C	.	.	4%	-1%	0%	i
Cc1cnc(SCC2CCCO2)nc1C1CCCN(Cc2nc(-c3ccccc3)cs2)C1 (stereo not given)	.	.	.	.	.	i
CC(=O)N(CC(=O)N(C)C)c1ccccc1	.	.	-1%	.	.	i
CC1=C(C(=O)Nc2cccnc2)C(c2ccc(Cl)cc2)n2nc(-c3ccccc3)nc2N1 (stereo not given)	.	.	?	-36%	?	?
C=CCN(C(=O)CSC1=NC(=O)CN1C(C)=O)c1nc(C)c(-c2ccccc2)s1	?	?	2%	-14%	13µM*	i
Cc1cccc(CSc2nnc(CCNC(=O)OC(C)(C)C)o2)c1	2%	-1%	16%	-32%	-13%	i
COC(=O)/C(=C1/Oc2cc(C)oc(=O)c2S1)C(F)(F)F	-17%	15µM*	?	-30%	5.6µM*	.
CC1=CC(C)(C)Nc2ccc(OC(=O)c3cccnc3)cc21	?	?	?	13µM*	-6%	?
Cc1ccn2c(Nc3ccc4c(c3)OCO4)c(-c3ccc(N(C)C)cc3)nc2c1	.	.	-9%	-7%	2%	?
O=C(CSc1c2c(nc3ccc(Cl)cc13)CCCC2)NCCCN1CCOCC1	?	-28%	.	-38%	?	.
O=C(c1ccc(Cl)cc1)C1CCCN(Cc2cccn2-c2ccccn2)C1 (stereo not given)	16µM*	23µM*	?	-38%	-1%	?
O=C(Nn1c(C2CCCCC2)nc2ccccc2c1=O)c1ccc(Cl)c([N+](=O)[O-])c1	?	?	-23%	-24%	?	i
CC1CCCCC1NC(=O)CCCn1c(=S)[nH]c2ccccc2c1=O (stereo not given)	-6%	-23%	-9%	-11%	-9%	i
Cc1ccc2c(c1)c1c(c(=O)n(Cc3ccccc3)c(=O)n1Cc1cccc(F)c1)n2C	.	.	14%	2%	-19%	i
CCCCSc1nc2c([nH]1)c(=S)n(C)c(=O)n2C	2%	9%	?	-54%	5µM*	?
O=C(/C=C/c1ccc2c(c1)OCO2)Nc1nc(-c2ccccc2)cs1	-1%	?	-24%	-7%	8%	?
CC1C/C(=C\c2cccnc2)C(=O)/C(=C/c2cccnc2)C1 (stereo not given)	?	2.9µM*	?	16µM*	?	.
O=C(NNc1ccc([N+](=O)[O-])cc1)c1ccco1	-1%	-9%	3%	7%	2%	i
Cc1ccc(S(=O)(=O)n2cc(-c3ccccc3)c3ccccc32)cc1	?	?	2%	11%	?	?
Cc1cc(C(=O)N/N=C/c2ccc([N+](=O)[O-])s2)n[nH]1	-7%	-19%	14µM*	18µM*	11µM*	?
C#CCN1C=CC(=O)[C@@H](OC(=O)Nc2ccc(Br)cc2)[C@H]1c1ccccc1Br	-3%	-13%	?	-33%	13µM*	?
Cc1cc(C)nc(Nc2nc(C(N)Cc3ccc(Cl)cc3)cs2)n1 (stereo not given)	21µM*	15µM*	?	-95%	16µM*	?
Cc1ccc(OCCNC(=O)c2cccc(S(=O)(=O)NCc3ccccc3)c2)cc1	?	7.3µM*	-21%	-21%	0%	i
SMILES	HT1080NT lethal	HT1080 IDH1KD tx	ATXN2 expr inh	HepG2 viability	TGFb inhibitor	S2 tox
Oc1[nH]c2ccc(Br)cc2c1N=NC(=S)Nc1ccc(F)cc1	?	?	-30%	-65%	10µM*	?
Cc1cc(C)c(C#N)c(SCC(=O)c2ccccc2)n1	-5%	-4%	-10%	-9%	10µM*	.
Cc1ccc(C)c(N2CCN(CCCNC(=O)Cn3c(-c4cccs4)cc4ccccc43)CC2)c1	.	.	25µM*	-107%	13µM*	?
O=C(Nc1ccc(S(=O)(=O)N2CCOCC2)cc1)c1ccc(CN2CCc3ccccc3C2)cc1	?	21µM*	?	-16%	-7%	i
CC1(C)OC2C(CO)OC(n3cnc4c(=S)nc[nH]c43)C2O1 (stereo not given)	-25%	-25%	-6%	-5%	0%	i
CC(=O)Nc1ccc2c(c1)C(=O)c1ccccc1C2=O	-6%	-3%	32%	-38%	-13%	i
COc1ccc(C2/C=C\CN(CC(C)C)C(Cc3ccccc3)C(=O)N2Cc2ccc(F)cc2)cc1 (stereo not given)	.	.	.	-13%	-22%	.
Cc1ccc(NS(=O)(=O)c2ccc(C3CCCCC3)cc2)cc1	-24%	-25%	-30%	10µM*	13µM*	?
COc1ccccc1NC(=O)Cn1c(=O)n(Cc2ccccc2)c(=O)c2c1c1cc(C)ccc1n2C	.	.	8%	0%	-3%	i
COc1cc2c(cc1NC(=O)C(Cl)Cl)-c1ccc(NC(=O)C(Cl)Cl)cc1C2	?	13µM*	-17%	7.9µM*	4.5µM*	.
CN(C)c1ccccc1C(=O)c1ccccc1N(C)C	?	4.6µM*	22%	-9%	-3%	i
Cc1nn(CC(O)c2ccccc2)c(C)c1Br (stereo not given)	15%	1%	.	1%	0%	.
O=S(=O)(c1ccc2nc(SCc3cccc(Cl)c3)[nH]c2c1)N1CCOCC1	.	.	-13%	.	0%	i
CC(C)CN=C(NS(=O)(=O)c1ccccc1)C(Cl)(Cl)Cl	6.5µM*	6.5µM*	?	11µM*	?	?
O=C(Nc1ccccc1N1CCN(C(=O)c2ccc(Cl)cc2)CC1)c1ccc([N+](=O)[O-])o1	?	?	?	-14%	?	?
CN1CCN(CC(=O)N2CCn3c4c(c5cc(C6CCCCC6)ccc53)CCCC42)CC1 (stereo not given)	?	23µM*	?	-86%	?	?
COc1ccc(-n2c(-c3ccccc3F)nc3c(cnn3-c3ccc(C)cc3)c2=O)cc1	.	.	.	-5%	?	.
CO[C@H]1C=CO[C@@]2(C)Oc3c(C)c(O)c4c(O)c(c5c(c4c3C2=O)NC2(CCN(CC(C)C)CC2)N=5)=NC(=O)C(C)=CC=C[C@H](C)[C@H](O)[C@@H](C)[C@@H](O)[C@@H](C)[C@H](OC(C)=O)[C@H]1C	.	.	-10%	.	.	.
CCCc1ccc(C(=O)NNC(=O)c2ccc(Cl)cc2)cc1	-3%	7%	10%	-2%	-2%	i
Oc1c(I)cc(Cl)c2cccnc12	?	12µM*	32µM*!	-17%	16µM*	?
OCCn1cc(-c2cnc3nnn(Cc4ccc5ncccc5c4)c3n2)cn1	.	.	-11%	.	.	.
